Compounds without any hit were thinned out: in the full panel of roughly 79,000, 15% have a hit. A number with no mark means an inactive call. Calls of active or inactive are those of the source. Cut-off read from the data, not from the text of the source: active = growth inhibition above about 70%; inactive = the rest.

Assay [1] is described as follows: NCI Yeast Anticancer Drug Screen. Data for the rad50 strain (AID 155).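 Note: 0% = growth of vehicle-only cultures of the same strain.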 To be noted: S. cerevisiae rad50 strain growth inhibition, stronger effect = higher value. In a few lines:
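Genetically altered yeast (DNA repair pathway); compound treatment; growth inhibition vs vehicle ctrl.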

A short description of assay [2]: NCI Yeast Anticancer Drug Screen. Data for the mec2-1 strain (AID 157). To be noted: S. cerevisiae mec2-1 strain, stronger effect = higher value. The method, boiled down:
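Growth inhibition is read against vehicle-treated controls after compound exposure of the mec2-1 yeast strain, which is defective in DNA damage repair or cell cycle control.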

A short description of assay [3]: NCI Yeast Anticancer Drug Screen. Data for the sgs1 mgt1 strain (AID 161).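 Note: 0% = growth of cultures given vehicle only.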 To be noted: S. cerevisiae sgs1 mgt1 strain, stronger effect = higher value. In a few lines: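 Percent growth inhibition was derived by comparing compound-exposed mutant yeast with vehicle-exposed cultures. The strain carries alterations in DNA damage repair.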
A short description of assay [4]: NCI Yeast Anticancer Drug Screen. Data for the cln2 rad14 strain (AID 165).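 Note: 0% = growth equal to vehicle treated cultures.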 To be noted: S. cerevisiae cln2 rad14 strain, stronger effect = higher value. In a few lines: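 Growth inhibition, relative to vehicle-treated controls, is the read-out. The test organism is a yeast strain with defined genetic alterations, cln2 rad14.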
Assay [5] can be described thus: NCI Yeast Anticancer Drug Screen. Data for the bub3 strain (AID 167). To be noted: S. cerevisiae bub3 mutant strain, stronger effect = higher value. In a few lines:
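Yeast carrying a defined mutation is treated with each compound, and growth is compared with that of vehicle-exposed cells to give inhibition.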

Assay [6] can be described thus: NCI Yeast Anticancer Drug Screen. Data for the mlh1 rad18 strain (AID 175). To be noted: S. cerevisiae mlh1 rad18 strain growth inhibition, stronger effect = higher value. In a few lines:
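Cells of a genetically altered yeast strain, deficient in DNA damage repair, were treated with compound. Their growth was then compared with that of vehicle-treated cultures to give inhibition.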

Where [7] appears, read: at 5.0 µM (retest, dose inferred, filed as 0.5).
Setting [8] is: at 50.0 µM (retest, dose inferred, filed as 5.0).

In the case of `CC(C)CCC(C)(C)c1cc(O)ccc1O`, the growth inhibition in assay [1] (setting [7]) was 35%; in assay [1] (setting [8]), 99% (active); in assay [1] (at 50.0 µM), 98.4% (active); in assay [2] (setting [7]), 13%; in assay [2] (setting [8]), 99% (active); in assay [2] (at 50.0 µM) it was 99.5% (active). Further, the growth inhibition in assay [3] (setting [7]) is 16%; in assay [3] (setting [8]) it was 98% (active); in assay [3] (at 50.0 µM), 75.7% (active); in assay [4] (setting [7]), 14%; in assay [4] (setting [8]) it was 92% (active); in assay [4] (at 50.0 µM) it was 87.5% (active). The growth inhibition in assay [5] (setting [7]) is 79% (active); in assay [5] (setting [8]) it was 98% (active); in assay [5] (at 50.0 µM) it was 98.8% (active); in assay [6] (setting [7]), 35%; in assay [6] (setting [8]) it was 99% (active); in assay [6] (at 50.0 µM), 97.6% (active).
`Oc1c(Cl)cc(C(c2cc(Cl)c(O)c(Cl)c2)C(Cl)(Cl)Cl)cc1Cl`: the growth inhibition was 94% (active) in assay [1] (setting [7]); 98% (active) in assay [1] (setting [8]); 98.8% (active) in assay [1] (at 50.0 µM); 95% (active) in assay [2] (setting [7]); 99% (active) in assay [2] (setting [8]); 99.1% (active) in assay [2] (at 50.0 µM). In addition, the growth inhibition in assay [3] (setting [7]) was 81% (active); in assay [3] (setting [8]), 99% (active); in assay [3] (at 50.0 µM), 99.3% (active); in assay [4] (setting [7]) it was 99% (active); in assay [4] (setting [8]), 98% (active); in assay [4] (at 50.0 µM) it was 98.5% (active). In addition, the growth inhibition in assay [5] (setting [7]) is 96% (active); in assay [5] (setting [8]) it was 99% (active); in assay [5] (at 50.0 µM), 98.8% (active); in assay [6] (setting [7]), 92% (active); in assay [6] (setting [8]), 98% (active); in assay [6] (at 50.0 µM), 98.6% (active).
For `CC(C)N=Cc1cc(I)cc(I)c1O.CC(C)N=Cc1cc(I)cc(I)c1O.[Co]`, the growth inhibition was 99% (active) in assay [1] (setting [7]); 99% (active) in assay [1] (setting [8]); 96.8% (active) in assay [1] (at 50.0 µM); 99% (active) in assay [2] (setting [7]); 99% (active) in assay [2] (setting [8]); 97.6% (active) in assay [2] (at 50.0 µM). Besides, the growth inhibition was 99% (active) in assay [3] (setting [7]); 99% (active) in assay [3] (setting [8]); 97.2% (active) in assay [3] (at 50.0 µM); 98% (active) in assay [4] (setting [7]); 98% (active) in assay [4] (setting [8]); 96.1% (active) in assay [4] (at 50.0 µM). The growth inhibition in assay [5] (setting [7]) was 98% (active); in assay [5] (setting [8]) it was 99% (active); in assay [5] (at 50.0 µM), 96.5% (active); in assay [6] (setting [7]) it was 99% (active); in assay [6] (setting [8]) it was 99% (active); in assay [6] (at 50.0 µM), 97% (active).
On to `CCCCCCCCCCCCCCNCCC(=O)O`, for which the growth inhibition in assay [1] (setting [7]) was -8%; in assay [1] (setting [8]), 99% (active); in assay [1] (at 50.0 µM), 99.1% (active); in assay [2] (setting [7]), 23%; in assay [2] (setting [8]), 100% (active); in assay [2] (at 50.0 µM) it was 99.5% (active). Also, the growth inhibition in assay [3] (setting [7]) was 2%; in assay [3] (setting [8]), 98% (active); in assay [3] (at 50.0 µM) it was 99.1% (active); in assay [4] (setting [7]), -8%; in assay [4] (setting [8]), 99% (active); in assay [4] (at 50.0 µM) it was 99.2% (active). Besides, the growth inhibition in assay [5] (setting [7]) is -6%; in assay [5] (setting [8]), 99% (active); in assay [5] (at 50.0 µM) it was 99.3% (active); in assay [6] (setting [7]) it was -13%; in assay [6] (setting [8]), 99% (active); in assay [6] (at 50.0 µM) it was 99.3% (active).
Regarding `CSc1nc(C)c(C(=O)CCN2CCOCC2)s1`, the growth inhibition is -7% in assay [1] (setting [7]); 67% in assay [1] (setting [8]); 99.5% (active) in assay [1] (at 50.0 µM); 11% in assay [2] (setting [7]); 99% (active) in assay [2] (setting [8]); 99.6% (active) in assay [2] (at 50.0 µM). Further, the growth inhibition in assay [3] (setting [7]) is -4%; in assay [3] (setting [8]), 75% (active); in assay [3] (at 50.0 µM) it was 99.6% (active); in assay [4] (setting [7]), -6%; in assay [4] (setting [8]) it was 89% (active); in assay [4] (at 50.0 µM), 93% (active). In addition, the growth inhibition in assay [5] (setting [7]) is -12%; in assay [5] (setting [8]) it was 92% (active); in assay [5] (at 50.0 µM) it was 47.6%; in assay [6] (setting [7]), -5%; in assay [6] (setting [8]), 88% (active); in assay [6] (at 50.0 µM), 99.2% (active).
In the case of `COC(=O)CCCCC(=O)N(C(C)C)C(C)C`, the growth inhibition in assay [1] (setting [7]) is 4%; in assay [1] (setting [8]) it was -10%; in assay [1] (at 50.0 µM), -8.6%; in assay [2] (setting [7]), -5%; in assay [2] (setting [8]) it was -1%; in assay [2] (at 50.0 µM), -14.4%. Moreover, the growth inhibition in assay [3] (setting [7]) was -11%; in assay [3] (setting [8]) it was -11%; in assay [3] (at 50.0 µM), -19.8%; in assay [4] (setting [7]), -2%; in assay [4] (setting [8]) it was 11%; in assay [4] (at 50.0 µM), 76.3% (active). For the same molecule, the growth inhibition in assay [5] (setting [7]) was 2%; in assay [5] (setting [8]) it was 4%; in assay [5] (at 50.0 µM), -3.5%; in assay [6] (setting [7]), 5%; in assay [6] (setting [8]), -5%; in assay [6] (at 50.0 µM), 19.1%.
As to `COc1ccc(/C=C2\CN(C)C/C(=C\c3ccc(OC)c(OC)c3OC)C2=O)c(OC)c1OC`, the growth inhibition in assay [1] (setting [7]) is 27%; in assay [1] (setting [8]), 96% (active); in assay [1] (at 50.0 µM), 85.4% (active); in assay [2] (setting [7]), 1%; in assay [2] (setting [8]), 97% (active); in assay [2] (at 50.0 µM), 93.5% (active). For the same molecule, the growth inhibition was 7% in assay [3] (setting [7]); 98% (active) in assay [3] (setting [8]); 92% (active) in assay [3] (at 50.0 µM); 7% in assay [4] (setting [7]); 86% (active) in assay [4] (setting [8]); 91.2% (active) in assay [4] (at 50.0 µM). For the same molecule, the growth inhibition in assay [5] (setting [7]) is 14%; in assay [5] (setting [8]), 96% (active); in assay [5] (at 50.0 µM), 95.8% (active); in assay [6] (setting [7]) it was -4%; in assay [6] (setting [8]) it was 97% (active); in assay [6] (at 50.0 µM), 91.3% (active).
`CCCCN(CCCC)/N=C\C1=C2NC(=O)/C(C)=C\C=C/C(OC)C(OC(N)=O)/C(C)=C/C(C)C(O)C(OC)CC(C)CC(=C(OC)C1=O)C2=O` (configuration not stated): the growth inhibition in assay [1] (setting [7]) is 2%; in assay [1] (setting [8]), 81% (active); in assay [1] (at 50.0 µM), 54.4%; in assay [2] (setting [7]), -2%; in assay [2] (setting [8]), 87% (active); in assay [2] (at 50.0 µM) it was 48.4%. Besides, the growth inhibition in assay [3] (setting [7]) is -4%; in assay [3] (setting [8]), 89% (active); in assay [3] (at 50.0 µM) it was 47.9%; in assay [4] (setting [7]), -8%; in assay [4] (setting [8]) it was 78% (active); in assay [4] (at 50.0 µM) it was 47.6%. For the same molecule, the growth inhibition in assay [5] (setting [7]) was -3%; in assay [5] (setting [8]), 32%; in assay [5] (at 50.0 µM), 44%; in assay [6] (setting [7]) it was -2%; in assay [6] (setting [8]), 80% (active); in assay [6] (at 50.0 µM) it was 60.5%.
Consider `ClCCOCCOc1c(Cl)cc(Cl)c(Cl)c1Cl`, for which the growth inhibition is 6% in assay [1] (setting [7]); 12% in assay [1] (setting [8]); 58.4% in assay [1] (at 50.0 µM); 0% in assay [2] (setting [7]); 13% in assay [2] (setting [8]); 27.6% in assay [2] (at 50.0 µM). In addition, the growth inhibition is 9% in assay [3] (setting [7]); 58% in assay [3] (setting [8]); 43.5% in assay [3] (at 50.0 µM); 4% in assay [4] (setting [7]); -11% in assay [4] (setting [8]); -26.7% in assay [4] (at 50.0 µM). In addition, the growth inhibition was 3% in assay [5] (setting [7]); 14% in assay [5] (setting [8]); 59.6% in assay [5] (at 50.0 µM); 9% in assay [6] (setting [7]); 26% in assay [6] (setting [8]); 71% (active) in assay [6] (at 50.0 µM).

Source of the values: PubChem BioAssay (NCI).
